Each structure is given as a SMILES string. Screen size: about 200,000 compounds; about 18,000 (9%) were called active. Rule as the data show it: active = inhibition above about 50%; inactive = the rest. Many of the other results were omitted from the sample, so actives are more common in it than they were.

A short description of this test: Leishmania major promastigote growth inhibition, primary screen (AID 1063).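 Also: promastigotes grown with compound for 44 hours at 28 °C.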 As to conditions: Leishmania major promastigotes, resazurin fluorescence viability; at 10 µM; hits give high values.
`O=C(COc1ccc2ccccc2c1)N1CCN(C(=O)c2cccs2)CC1`: the inhibition is -4.2% (inactive).
With `CSc1ncccc1C(=O)OCc1ccc(Br)cc1` the figure was -1.11% (inactive); with `O=C(Nc1ccnc(-c2ccncc2)n1)c1cccs1`, 1.21% (inactive); with `CC1CC(C)CN(C/C=C/c2ccccc2[N+](=O)[O-])C1` (centres undefined), 83.9% (active).
As for `Cc1cc(C)c2c(NC(=O)C3CC3)nn(C)c2n1`, the figure is -2.35% (inactive).
With `CC1CCCCC1NC(=O)COC(=O)Cc1ccc(Br)cc1` (centres undefined) the figure was -8.18% (inactive).
In the case of `CC(CNc1ccc([N+](=O)[O-])c2cccnc12)Nc1c([N+](=O)[O-])cc(C(F)(F)F)cc1[N+](=O)[O-]` (centres undefined), the inhibition is 76.9% (active).
With `CCOC(=O)CNc1nc(Cl)nc(Nc2ccccc2)n1` the figure was 6.65% (inactive).
As for `O=C(CN1CCC(O)(c2ccccc2)CC1)Nc1ccc2c(c1)OCCO2`, the figure is 3.55% (inactive); as for `CSC1=N/C(=C\c2ccc3c(c2)OCO3)C(=O)S1`, 17.7% (inactive); as for `CCc1ccc(NC(=O)N2CCN(c3ccccc3)CC2)cc1`, 25.5% (inactive).
As for `CC(C)CCNC(=O)Cn1c(=O)oc2cc(S(=O)(=O)N3CC(C)CC(C)C3)ccc21` (centres undefined), the figure is -10.9% (inactive); as for `COC(=O)Cn1c(=NC(=O)c2cc(OC)c(OC)c(OC)c2)sc2cc(OC)ccc21`, 55.3% (active).
Take `CN(C)CCNC(=O)/C(=C/c1cccc([N+](=O)[O-])c1)NC(=O)c1ccccc1`: the inhibition is 68.3% (active).
With `O=C(N/N=C/c1ccc(OCc2ccccc2)cc1)c1ccc(O)cc1` the figure was 12.5% (inactive); with `COc1ccc(-c2nc3cc([N+](=O)[O-])ccc3o2)cc1OC`, -4.49% (inactive); with `O=c1[nH]c2cccnc2n(CCNc2ncc(C(F)(F)F)cc2Cl)c1=O`, -4.9% (inactive).
As to `COC(=O)c1cccc(N(C(=O)c2ccco2)C(C(=O)NC2CCCC2)c2ccco2)c1` (centres undefined), the inhibition is 51.8% (active).
With `Nc1ccc(OCC(O)C[n+]2ccc(CCS(=O)(=O)[O-])cc2)cc1` (centres undefined) the figure was -3.78% (inactive).
Take `Cc1c(Cl)c([N+](=O)[O-])nn1Cc1ccc(C(=O)N/N=C\c2cc(Cl)ccc2O)o1`: the inhibition is 100% (active).
In the case of `O=C(Nc1ccccc1C(=O)O)c1cc(S(=O)(=O)N2CCCCC2)cs1`, the inhibition was -7.25% (inactive).
As for `COc1cc(NC(=S)NCCSc2ccc(C)cc2)cc(OC)c1`, the figure is 7.14% (inactive).
As for `COc1ccc(NC(=O)CSc2nnc(-c3ccccc3F)n2C2CC2)cc1S(N)(=O)=O`, the inhibition was 2.82% (inactive).
As for `OCC1(Cc2ccccc2)CCN(Cc2cc3ccccc3o2)CC1`, the figure is 84.5% (active).
As for `O=C(O)CC1S/C(=N\N=C/c2ccccc2O)N(c2ccc(O)cc2)C1=O` (centres undefined), the inhibition is -7.61% (inactive).
With `COc1cccc2cc(/C(C)=N/NC(=O)c3ccco3)oc12` the figure was 31% (inactive).
With `COc1ccccc1OCCNC(=O)c1cc([N+](=O)[O-])cc([N+](=O)[O-])c1` the figure was 93.5% (active); with `COc1ccc(C(=O)Nc2ccc(S(=O)(=O)NC(C)C)cc2)cc1`, -3.72% (inactive); with `Cc1cc(NC(C)C)n2c(nc3ccccc32)c1C#N`, 0.11% (inactive).
With `CC1CCC2(CC1)NC(=O)N(Cc1nnc(-c3cccs3)o1)C2=O` (centres undefined) the figure was 1.95% (inactive).
On to `COc1ccc(C(=O)NC(=S)NNC(=O)c2c(-c3ccccc3)noc2C)cc1`, for which the inhibition is -0.99% (inactive).
As for `Cc1ccc(C(NC(=O)N2CCCC2)C(Cl)(Cl)Cl)cc1F` (centres undefined), the figure is -2.3% (inactive); as for `CCO[C@H]1OC(C(=O)N2CCCCCCC2)=C[C@@H](c2ccc(C(F)(F)F)cc2)[C@@H]1CCCO`, -8.31% (inactive); as for `Cc1ccc(C(=O)OCc2nc(N)nc(Nc3ccccc3C)n2)cc1`, 53.7% (active).
As for `CC(C)c1nc2sc3c(c2c(=O)n1N)CC(C)(C)OC3`, the figure is -0.56% (inactive); as for `Cc1ccccc1NC(=S)NNC(=O)c1cccc(Br)c1`, -0.99% (inactive).
With `CCCC(C)C(=O)NCc1ccncc1` (centres undefined) the figure was -1.46% (inactive); with `CCn1cnc2scc(-c3ccc(C)c(C)c3)c2c1=O`, -4.16% (inactive).
Turning to `CS(=O)(=O)N1CCc2cc(C(=O)Nc3ccccc3)ccc21`, the inhibition is -3.72% (inactive).
With `OC(COCC1COc2ccccc2O1)CN1CCN(c2ccc(F)cc2)CC1` (centres undefined) the figure was 12% (inactive); with `Cc1ccc(OCC(=O)NNC(=S)NCc2ccccc2)cc1`, -2.06% (inactive); with `CCCc1[nH]nc2c1C(c1ccc(Br)s1)C(C#N)=C(N)O2` (centres undefined), 100% (active).
With `COc1ccc(-n2cnc3cc(C(=O)NC4CCCC4)ccc32)cc1` the figure was 1.49% (inactive).
As for `Cc1[nH][nH]c(=O)c1C(c1ccc(-c2ccc(Cl)cc2)o1)c1c(C)[nH][nH]c1=O`, the figure is 100% (active); as for `O=C1c2ccccc2NC(c2ccccn2)N1NS(=O)(=O)c1ccccc1` (centres undefined), 2.46% (inactive); as for `CCC1CCCCN1CCCNC(=O)C1CCC(Cn2c(=O)[nH]c3ccccc3c2=O)CC1` (centres undefined), -4.5% (inactive).
With `COC(=O)C1CCN(C(=O)c2cc(=O)[nH]c3ccccc23)CC1`, the inhibition is -2.57% (inactive).
As for `CC(=O)NCCC(=O)Nc1nc(C)c(Cc2ccc3c(c2)OCO3)s1`, the figure is 55.9% (active); as for `O=C1CC(c2cccc(F)c2)C2=C(CCCC2=O)N1` (centres undefined), -5.73% (inactive); as for `Cc1onc(-c2ccccc2Cl)c1C(=O)NCCn1ccc2ccccc21`, 5.91% (inactive).
For `COc1cc(/C=N/N=C(\N)c2nonc2N)cc(OC)c1OC`, the inhibition is 13.2% (inactive).
As for `CN1/C(=C\C=C2\N=C(c3ccc(F)cc3)OC2=O)C(C)(C)c2ccccc21`, the figure is 63.4% (active).
As for `CCOC(=O)c1oc2c(CN3CCN(CCO)CC3)c(O)c(CC)cc2c(=O)c1-c1nc2ccccc2s1`, the figure is -5.26% (inactive).
On to `CN1C(=O)C(CC(=O)Nc2ccccc2)S/C1=N/c1nccs1` (centres undefined), for which the inhibition was -4.38% (inactive).
With `O=C1CC(c2c(F)cccc2Cl)C(n2cncn2)C(O)=C1C1NCCc2ccccc21` (centres undefined), the inhibition is -6.44% (inactive).
As for `CO/N=C/c1cn(-c2ccc(Cl)cc2)nn1`, the figure is -1.77% (inactive).
As for `O=C(NCC(=O)N(CC1CCCO1)C(C(=O)NC1CCCCC1)c1ccccc1)c1ccco1` (centres undefined), the figure is -4.69% (inactive).
With `CCOC(=O)Cc1ncccc1C(=O)Nc1ccc(OC)cc1` the figure was -2.87% (inactive).
`C/C(=N/O)c1ccc(N2C(=O)C3C4C=CC(C3C2=O)C2C3C(=O)N(c5ccc(/C(C)=N/O)cc5)C(=O)C3C42)cc1` (centres undefined): the inhibition was -0.53% (inactive).
Take `Nc1nc(NCCCN2CCOCC2)nc(Nc2ccccc2)c1[N+](=O)[O-]`: the inhibition was 47.8% (inactive).
`CCOC(=O)c1sc(=NC(=O)/C=C/c2cccs2)n(C)c1C`: the inhibition was -7.45% (inactive).
As for `COc1ccc2nc(SCc3ccccc3)nc(C)c2c1`, the figure is -8.99% (inactive); as for `COC(=O)c1ccc(NC(=O)Nc2ccc(C)cc2)cc1`, 91.7% (active).
With `COc1cccc(OC)c1C(=O)NC(=S)Nc1ccc(N2CCOCC2)c(Cl)c1` the figure was 21.4% (inactive); with `CCC1(CC)NC(=O)N(CC(=O)OCC(=O)NC(=O)c2ccccc2)C1=O`, 10.3% (inactive).
As for `C=CCNC(=O)COC(=O)CNC(=O)c1cc(Cl)cc([N+](=O)[O-])c1`, the figure is 7.34% (inactive); as for `O=C(COC(=O)c1ccncc1)c1ccccc1`, -4.89% (inactive).
For the molecule `COc1ccc(OC)c(S(=O)(=O)NCCC(C)C)c1`, the inhibition is -7.99% (inactive).
With `Cc1cccc(N2CCN(C(c3ccccc3)c3nnnn3CC3CCCO3)CC2)c1C` (centres undefined) the figure was 75.9% (active).
With `Cc1cccc(-n2cnc(C(=O)Nc3cccnc3)c2)n1` the figure was 10.3% (inactive); with `Cc1nn2cc(-c3ccc(Cl)cc3)cnc2c1Br`, -2.01% (inactive).
As for `CC1CCN(S(=O)(=O)c2ccc3ncn(CC(=O)N(C)C4CCCCC4)c(=O)c3c2)CC1`, the figure is -0.9% (inactive); as for `CCOc1ccc(N2C(=O)CN(c3cccc4ccccc34)C2=S)cc1`, -2.38% (inactive).
Regarding `Cc1nc(N=C(N)N)nc2c(C)cccc12`, the inhibition was 99.5% (active).
On to `CCC(C)(C)NC(=O)C1c2ccccc2Oc2ccccc21`, for which the inhibition was 1.22% (inactive).
With `Cc1cc(C)nc(SCC(=O)N(C)C)n1` the figure was -4.86% (inactive).
On to `COc1cccc(CN(C)CC(=O)Nc2sc3c(c2C#N)CCC3)c1`, for which the inhibition is -4.03% (inactive).
With `COc1ccc(-n2nnnc2SCC(=O)NCc2cccs2)cc1` the figure was -3.26% (inactive); with `CN(C)c1ccc(/C=C2\NC(=S)N(Cc3ccccc3)C2=O)cc1`, 96.8% (active); with `Cc1cc(C(=O)CC#N)c(C)n1-c1c(C)n(C)n(-c2ccccc2)c1=O`, -0.96% (inactive).
With `CCOc1ccc(N2CC(C(=O)NCCN3C(=O)S/C(=C\c4cccnc4)C3=O)CC2=O)cc1` (centres undefined) the figure was -4.79% (inactive); with `CNC(=S)N1CCC(NC(=O)C(Cc2ccc(F)cc2)NC(C)=O)CC1` (centres undefined), -5.13% (inactive); with `COc1ccccc1NC(=O)C1=C(C)Nc2nnnn2C1c1cccc(Br)c1` (centres undefined), 95.7% (active).
As for `COc1ccc(C(=O)CSc2nnnn2C)c(OC)c1`, the figure is -1.53% (inactive); as for `CC(=O)c1ccc(NC(=S)NC(=O)CC(C)C)cc1`, -4.65% (inactive); as for `Cn1c(=O)n(Cc2ccco2)c(=N)c2c3c(sc21)CCCC3`, 13.8% (inactive).
For the molecule `Cc1ccc(S(=O)(=O)N(C)c2ccc(OCC(=O)NC3=NCCS3)cc2)cc1`, the inhibition was 1.37% (inactive).
On to `CC(=O)Cn1ncc(N2CCOCC2)c(Br)c1=O`, for which the inhibition is 5.25% (inactive).
With `O=C(COC(=O)CNS(=O)(=O)c1ccccc1)NC12CC3CC(CC(C3)C1)C2` the figure was 1.38% (inactive).
With `CN(CCc1ccccn1)C(=O)CCC1CCCN(Cc2ccccc2OC(F)F)C1` (centres undefined), the inhibition is 67.9% (active).
As for `O=C(Cn1nnc(-c2ccccc2)n1)NCc1ccc2c(c1)OCO2`, the figure is -6.91% (inactive).
As for `COCc1c(C(=O)OCc2c(C)noc2C)oc2ccccc12`, the figure is -3.77% (inactive).
With `Cc1cc(C)c2nc(SCCC#N)nc(C)c2c1` the figure was 5.11% (inactive).
Regarding `Cc1ccc(N2C(=O)C3CC3C2=O)cc1` (centres undefined), the inhibition is -5.37% (inactive).

These data come from PubChem BioAssay AID1063 (University of Pittsburgh Molecular Library Screening Center, 2008).
